According to PubChem BioAssay (NCI):
The panel holds about 83,000 compounds, 20% with a hit somewhere; the sample as a whole holds those more often.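 The endpoint reported here, percent growth, reads 100 for growth as untreated, 0 for no net growth and -100 for all cells dead.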 Values without a mark were called inactive. The source made the active and inactive calls. Rule for the calls: active = growth percent below 10; inactive = the rest.

Columns and labels:
Test in all cases: NCI-60 one-dose screen, 48 h (100 = growth as untreated, 0 = no growth, -100 = all killed)
Settings in all cases: 10 µM unless noted
T-47D breast = test system: T-47D breast
MDA-MB-435 melanoma = test system: MDA-MB-435 melanoma
SW-620 colon = test system: SW-620 colon
MCF7 breast = test system: MCF7 breast
HCT-116 colon = test system: HCT-116 colon
HCC-2998 colon = test system: HCC-2998 colon
KM12 colon = test system: KM12 colon

Row | SMILES | growth (T-47D breast) | growth (MDA-MB-435 melanoma) | growth (SW-620 colon) | growth (MCF7 breast) | growth (HCT-116 colon) | growth (HCC-2998 colon) | growth (KM12 colon)
1 | COC(=O)[C@]1(C)CC[C@]2(C)CC[C@]3(C)C(=CC(=O)[C@@H]4[C@@]5(C)CCC(=O)NC(C)(C)[C@@H]5CC[C@]43C)[C@@H]2C1 | -10.7% [100 µM] (active) | -48.8% [100 µM] (active) | -54.8% [100 µM] (active) | -49.7% [100 µM] (active) | -72.5% [100 µM] (active) | -89.2% [100 µM] (active) | -80.1% [100 µM] (active)
2 | CCOC(=O)/C(C#N)=C(\C)CCc1ccccc1 | 98.9% | 110% | 103% | 91.9% | 87.7% | -6.07% (active) | 113%
3 | CCC(C)[C@H](NC(=O)NC(=O)NC(=O)CI)C(=O)OC (some centres not stated) | 38.5% | 69.5% | 9.41% (active) | 42.1% | 65.2% | 103% | 100%
4 | Cc1cc(C)c(O)c(CNCCCCCCNCc2cc(C)cc(C)c2O)c1 | -60.8% (active) | -90.8% (active) | -75.4% (active) | -81.4% (active) | -42.9% (active) | -84.3% (active) | -38.2% (active)
5 | O=C1COCCN1c1ccc(NCc2cn(Cc3ccc(F)cc3)c3ccccc23)cc1 | -19.8% (active) | 99.1% | 28.1% | 4.76% (active) | 6.21% (active) | 81.9% | 98.6%
6 | COC(=O)C(=Cc1ccccc1[N+](=O)[O-])C(=O)OC | 22.6% | 15.5% | 34.7% | 15.4% | 6.83% (active) | 55.2% | 15.7%
7 | O=[N+]([O-])c1cc(CCl)ccc1OCCBr | 88.3% | 104% | 106% | 89.7% | 93.9% | 104% | 113%
8 | COCCCNc1nc(NC(=O)c2cc(Br)cc(C(F)(F)F)c2)cc(-c2cccnc2)n1 | 65% | 88.4% | 86.9% | 83.8% | 85.6% | 114% | 105%
9 | O=C(CCNCc1ccccc1)c1ccccc1 | 104% | 109% | 109% | 102% | 106% | 107% | 96.7%
10 | c1ccc(-c2n[nH]c(-c3ccccn3)n2)nc1 | 95.8% | 106% | 117% | 93.5% | 110% | 108% | 128%
11 | CC1(C)OC2[C@@H](CNC(=O)NC(=O)NC(=O)CI)O[C@@H](n3cnc4c(NC(=O)Nc5ccccc5)ncnc43)[C@H]2O1 (some centres not stated) | 49% | 83.8% | -41.9% (active) | 33% | 51.2% | 94% | 84.2%
12 | CCN(CCO)CCC(=O)c1ccc([N+](=O)[O-])cc1 | 90.6% | 111% | 113% | 98.6% | 112% | 97.4% | 102%
13 | Cc1cnc(N)nc1OCCNC(=O)c1cccc(-c2ccc(S(=O)(=O)Nc3ccc4c(c3)N(C(=O)C3CC3)CCC4)cc2)c1 | 36.9% | 78.8% | 99.1% | 77.2% | 76.3% | 77.4% | 75.2%
14 | CC(C)[C@H]1CCC2=C3CC[C@]45OC(=O)[C@@]6(CCC(C)(C)C[C@H]64)CC[C@@]5(C)[C@]3(C)CC[C@@]21C | 53.9% [100 µM] | 78.5% [100 µM] | 78.7% [100 µM] | 61.2% [100 µM] | 51.6% [100 µM] | 97.9% [100 µM] | 76% [100 µM]
15 | CCOc1ccc2sc(NS(=O)(=O)c3ccc(N)cc3)nc2c1 | 122% | 107% | 115% | 97.4% | 110% | 107% | 105%
16 | O=C(NCCCNC(=O)OCc1ccc2cccc(O)c2n1)OCc1ccc2cccc(O)c2n1 | 49.1% | 18.5% | 4.75% (active) | 19.3% | -46.3% (active) | 85.1% | 53.3%
17 | C#CC(OC(=O)N(C)C)(c1ccccc1)c1ccc(F)cc1 (configuration not stated) | 100% | 120% | 107% | 113% | 105% | 86.3% | 107%
18 | Cc1ccc(S(=O)(=O)Oc2ccc(Br)cc2Br)cc1 | 70.7% | -46% (active) | 58.6% | 75.7% | 49.3% | 78.3% | 45.9%
19 | CCCCCCCCCCCCCC[n+]1cccc(C(N)=O)c1 | 49.8% | -36.5% (active) | 0.686% (active) | 39.4% | 20.8% | -51.8% (active) | -87.1% (active)
20 | O=S(=O)(/N=c1/n(-c2ccccc2)nc2n1CCN2C1=NCCN1)c1ccc(-c2ccccc2)cc1 | 94% | 94.4% | 98.3% | 97.8% | 95.6% | 101% | 103%
21 | COCCCNc1nc(NC(=O)c2cc(OC)cc(OC)c2)cc(-c2cccnc2)n1 | 63.8% | 100% | 101% | 97.8% | 90.3% | 110% | 103%
